Assay outcomes deposited in PubChem BioAssay by National Center for Advancing Translational Sciences (NCATS).
Rows were chosen to be rich in hits. Some 1.5% of all compounds tested hit in one or more screens of this group.
TrxR1 substrate: rat thioredoxin reductase 1 substrate activity; O89049; purified TrxR1 substrate turnover, NADPH consumption readout; Potency, µM (titrated, usually from 114 µM), inactives show at the top dose activity change, negative = substrate turnover; 390,000 compounds, 0.01% hits; also: potency is read from the fitted curve at half-maximal effect; nearly all actives have a fitted effect of over 50% in size
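Rat TrxR1, dispensed at 90 nM, was prereduced with 400 uM NADPH (final) for 5 min at ~22 deg C, then incubated with compound 15 min before 400 uM selenite. A first-read NADPH fluorescence drop versus no-compound background flagged substrates.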
USP1-UAF1 inh: inhibitors of human USP1/UAF1 deubiquitinase | O94782 | recombinant USP1/UAF1, Ub-Rhodamine cleavage fluorescence | Potency, µM (highest dose often 57.1 µM), for inactives: at the highest dose activity change, negative = inhibition, usual class: inhibitors | 390,000 compounds, 0.23% hits; also: potency is read from the fitted curve at half-maximal effect; nearly all actives have a fitted effect of over 60% in size
Target sequence (O94782 whole entry, looked up): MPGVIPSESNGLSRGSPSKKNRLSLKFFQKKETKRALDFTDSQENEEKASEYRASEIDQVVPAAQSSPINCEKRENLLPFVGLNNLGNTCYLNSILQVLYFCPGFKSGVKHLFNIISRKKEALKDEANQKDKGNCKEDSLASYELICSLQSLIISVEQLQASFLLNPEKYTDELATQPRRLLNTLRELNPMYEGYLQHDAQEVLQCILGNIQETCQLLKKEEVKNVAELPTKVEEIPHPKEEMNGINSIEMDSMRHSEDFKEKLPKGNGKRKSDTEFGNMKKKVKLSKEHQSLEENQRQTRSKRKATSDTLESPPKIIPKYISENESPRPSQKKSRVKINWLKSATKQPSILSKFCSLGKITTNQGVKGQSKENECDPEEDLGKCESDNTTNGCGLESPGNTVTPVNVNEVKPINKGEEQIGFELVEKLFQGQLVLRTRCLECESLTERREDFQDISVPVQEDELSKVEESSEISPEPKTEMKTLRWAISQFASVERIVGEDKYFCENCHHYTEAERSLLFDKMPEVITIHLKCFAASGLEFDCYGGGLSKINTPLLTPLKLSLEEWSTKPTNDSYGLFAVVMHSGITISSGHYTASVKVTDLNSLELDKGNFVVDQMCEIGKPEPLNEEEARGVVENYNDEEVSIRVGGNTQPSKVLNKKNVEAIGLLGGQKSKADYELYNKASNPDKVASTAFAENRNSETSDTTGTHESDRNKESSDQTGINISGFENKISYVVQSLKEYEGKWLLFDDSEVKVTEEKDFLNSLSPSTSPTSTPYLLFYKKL
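Step one: compound is pinned into 1nM USP1/UAF1 in HEPES pH 7.8 buffer with TCEP. Step two: 15 min room-temperature incubation. Step three: Ub-Rho (150nM final) starts cleavage, tracked by fluorescence over six one-minute reads.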
rTrxR1 inhibitor: rat TrxR1 inhibition. recombinant rTrxR1, NADPH fluorescence consumption, selenite substrate. Potency, µM (titrated, usually from 114 µM), for inactives: top-dose activity change, negative = inhibition, hits mostly inhibitors. 390,000 compounds, 1% hits. AID 588453; also: potency is read from the fitted curve at half-maximal effect; nearly all actives have a fitted effect of over 65% in size
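Rat TrxR1 (90 nM in the dispensed reagent) was pre-reduced with 400 uM NADPH for 5 min at room temperature, then incubated with compound for 15 min. After 400 uM selenite was added, NADPH fluorescence (Ex 340/Em 450 nm) was followed for 8 min.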
GALK inhibitor: galactokinase (human) inhibition; 270,000 compounds, 0.007% hits; Potency, µM (doses to about 57.5 µM), for the others: top-dose activity change, negative = inhibition, usual class: inhibitors; Purified GALK, Kinase-Glo residual ATP luminescence; also: potency is read from the fitted curve at half-maximal effect
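Compounds were pin-transferred into ATP buffer (35 uM final), then GALK plus galactose (5 nM, 100 uM final) was added. After 1 h at room temperature, Kinase-Glo Plus was added and luminescence read after 10 min.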
FBPA coupling cs: coupling enzyme interference in Giardia aldolase counter-screen | activity change, negative = inhibition, % at 58.2 µM, hits read low | 290,000 compounds, 0.67% hits | coupling enzyme system counterscreen, AmpLite Red fluorescence; in the data active = activity change below about -30%
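Coupling enzymes only (glyceraldehyde-3-phosphate) + compound, at 57.5 uM final, 10 min RT; add substrate/coupling/AmpLite Red mix, 20 min RT; fluorescence ex 525/em 598 nm. Actives flag coupling-system interference.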
* marks the source's active call; other numbers are inactive results; ? = inconclusive; nt = no result given; [ ] = another dose, or the depositor's remark. Unless noted, calls follow the shape of the dose curve; as a rule, active = well fitted curve in the direction sought with a large enough effect; inconclusive = small, poorly fitted or top-dose-only effect, or another doubt; inactive = no such curve, though single readings can be large; an effect the other way counts as inactive or inconclusive. % is scaled to controls: 0 for no effect and ±100 for the full control effect.

SMILES	TrxR1 substrate	USP1-UAF1 inh	rTrxR1 inhibitor	GALK inhibitor	FBPA coupling cs
CS(=O)(=O)N1CCN(c2ccc([N+](=O)[O-])cc2F)CC1	-1.1%[57.1 µM]	-10.8%	4.4%[57.1 µM]	6.7%	0.2
O=C(/C=C/c1ccco1)NC(=S)Nc1cc(-c2nc3ccccc3s2)ccc1Cl	-9.4%	-22.9%	50.1µM*	0.6%	-5.4
Cn1c(=O)n2n(c1=O)[C@H]1[C@H](O)[C@H]3O[C@@H]3/C(=N/OC[C@@H](O)COCc3ccco3)[C@@H]1CC2	nt	nt	nt	nt	5.7
O=C(CCN1CCN(c2ccccc2)CC1)Nc1ccc(Cl)cc1	4.7%	-21.0%	15.1%	0.1%	-4.5
O=c1[nH]c2cc3c(cc2cc1CN(Cc1ccccc1)Cc1nnnn1Cc1ccco1)OCCO3	22.1%	-7.7%	17.8µM*	-0.1%	-8.7
COc1cccc(/C=C/c2nccc3ccccc23)c1OC	-5.5%	nt	4.1%	nt	nt
O=c1c2ccccc2sc2nc(C3CCCCC3)n(Cc3ccco3)c(=O)c12	3.4%	-21.2%	-3.9%	1.2%	2.6
CC#CC(=O)Nc1cc2c(Nc3ccc(F)c(Cl)c3)ncnc2cn1	nt	nt	nt	nt	-44.1*
O=S(=O)(Nc1c(S(=O)(=O)c2ccccc2)c2nc3ccccc3nc2n1C1CCCCC1)c1ccccc1	181.2%	3.16µM*	?	-4.7%	-53.0*
CC1CN(N=Cc2ccc([N+](=O)[O-])o2)C(=N)O1 (stereo not given)	-11.9%	-31.3%	35.5µM*	nt	nt
CC(C)(C)n1ncc2c(=O)n(Cc3ccc(C#N)cc3F)cnc21	-1.0%	nt	12.7%	nt	nt
CCOC(=O)c1ccc(NC(=O)/C=C/c2cccs2)cc1	79.4µM*	-17.3%	-35.1%	0.1%	-2.6
COC(=O)c1c(N)n(-c2ccc(N3CCOCC3)cc2)c2nc3ccccc3nc12	nt	nt	nt	1.5%	-12.8
Cc1noc(-c2ccc(CSCCC(=O)O)cc2)c1NC(=O)OC(C)c1ccccc1Cl (stereo not given)	nt	nt	nt	nt	5.0
COc1cc(/C=C(/C#N)c2ccc(F)cc2)ccc1Oc1ccc([N+](=O)[O-])cn1	-13.1%	-7.9%	-7.3%	-0.2%	-0.3
CN(C)c1ccc(C=O)cc1[N+](=O)[O-]	-16.4%	nt	-12.1%	nt	nt
CC(C)(C)c1nnc(NC(=O)c2ccc(Cl)nc2)s1	-3.0%	-9.8%	22.4%	0.5%	-36.3*
Cc1cc(C)nc(NC(=S)NC(=O)c2ccccc2F)n1	1.5%[57.1 µM]	-7.2%	10.2%	nt	nt
O=C(CSc1ccc(-c2ccco2)nn1)N1CCCC1	2.0%	-24.4%	44.7µM*	3.1%	1.4
O=C(CCSc1ccccn1)c1ccccc1	-6.2%[57.1 µM]	-10.5%	2µM*	0.9%	0.6
COc1ccc2nc(NC(=O)c3nc(S(=O)(=O)Cc4ccccc4F)ncc3Cl)sc2c1	-6.2%	-19.1%	-0.2%	nt	nt
O=C(O)CCCn1cc(NC(=O)c2cc(F)c(F)cc2Cl)cn1	13.6%[57.1 µM]	-8.7%	36.2%	-0.1%	-34.4*
N#Cc1c(SCC(N)=O)nc2c(c1-c1ccncc1)CCCC2	5.4%	-23.2%	-2.2%	8.0%	1.0
O=C(NCCN1CCN(Cc2ccccc2)CC1)C1c2ccccc2C(=O)N2CCc3ccccc3C12 (stereo not given)	-5.4%	-16.1%	-9.1%	nt	3.1
O=C1/C(=C/c2ccncc2)SC(=S)N1N1CCOCC1	-2.4%	-25.0%	22.4µM*	-1.8%	-7.8
SMILES	TrxR1 substrate	USP1-UAF1 inh	rTrxR1 inhibitor	GALK inhibitor	FBPA coupling cs
CC(C)S(=O)(=O)c1oc(-c2ccc(F)cc2)nc1S(=O)(=O)c1ccccc1	11.1%	?	0.316µM*	nt	nt
CC1CCN(C2=C(NS(=O)(=O)c3ccccc3)C(=O)c3ccccc3C2=O)CC1	-5.7%	?	-5.0%	5.8%	-29.7
CS(=O)(=O)N1CCN(/[N+]([O-])=N/Oc2ccc([N+](=O)[O-])cc2[N+](=O)[O-])CC1	-2.7%	nt	8.91µM*	nt	nt
COc1ccc(C(NC(=O)COc2ccc(C#N)cc2)c2ccc(OC)cc2)cc1	6.1%[0.0914 µM]	nt	9.3%	nt	nt
O=[N+]([O-])c1c(Nc2cccc(O)c2)cc(Cl)c2nonc12	-15.8%	?	0.891µM*	-5.8%	-2.9
CCOC(=O)/C(=C\c1ccc(N2CCC(c3ccccc3)=N2)cc1)C(C)=O	-11.0%	28.2µM*	-24.6%	nt	nt
C=CCNc1oc(-c2ccco2)nc1S(=O)(=O)c1ccccc1	1.7%	-12.0%	44.7µM*	-6.5%	3.1
COc1ccccc1S(=O)(=O)N1CCN(c2nc(-c3cccs3)nc3ccccc23)CC1	25.5%	nt	23.1%	nt	nt
CS(=O)(=O)N1CCN(/[N+]([O-])=N/Oc2ccc([N+](=O)[O-])cc2[N+](=O)[O-])CC1 (tested in a mixture with another compound)	5.0%	nt	11.2µM*	nt	nt
COc1cc(CNc2ccc3[nH]c(=O)[nH]c3c2)cc(Cl)c1OCC(=O)NC(C)(C)C	3.7%	?	-21.7%	-1.5%	-43.9*
COc1ccc([N+](=O)[O-])cc1/C=N/NC(=O)/C(=C\c1cccs1)NC(=O)c1ccccc1	3.9%[57.1 µM]	-3.9%	43.4%[57.1 µM]	-2.9%	-41.7*
CC(=O)c1cccc(NC(=O)c2ccc(-c3ccccc3[N+](=O)[O-])o2)c1	-5.6%	-19.0%	-8.3%	2.5%	-58.8*
C[N+]1(CC(=O)c2ccccc2)CCc2ccccc2C1 (stereo not given)	6.8%	nt	12.6%	nt	nt
Cc1ccc(NC2=C(N3CCCCC3)C(=O)c3ccccc3C2=O)cc1	12.4%	?	?	0.0%	-45.4*
CCOC(=O)C1CCN(C2=C(NS(=O)(=O)c3ccc(Cl)cc3)C(=O)c3ccccc3C2=O)CC1	-0.8%	-20.1%	3.6%	3.7%	-21.6
CCc1nc2sc3ccccc3c(=O)c2c(=O)n1Cc1ccco1	-5.6%[57.1 µM]	-8.5%	14.1µM*	-3.4%	2.0
CCCCCCCCCCCNC(=O)c1ccoc1C	-5.2%	-26.2%	20µM*	-3.3%	0.1
CC1=C(C(=O)O)N2C(=O)[C@@H](NC(=O)[C@@H](N)c3ccccc3)[C@@H]2SC1	nt	nt	nt	nt	4.6
CCSc1nnc(NC(=O)c2ccc(Br)s2)s1	8.9%[57.1 µM]	0.6%	26.4%[57.1 µM]	-1.3%	-27.2
CCCc1cc(=O)oc2c(CN(CC)CC)c(O)c(Cl)cc12	953.1%	-16.0%	17.8µM*	-0.9%	0.1
NC(=S)Nc1cccc2cccnc12	0.2%	-22.3%	9.8%	1.5%	0.0
Cc1c(C(=O)N(C)C2CCCCC2)sc2nc3ccc(N)cc3n12	nt	nt	nt	nt	-3.0
Cc1c(CC(=O)NCc2ccc(F)cc2)c(=O)oc2cc(O)c(Cl)cc12	892.8%	-1.5%	79.4µM*	nt	nt
Cc1ccc(-c2nc3ccccc3s2)cc1NC(=S)NC(=O)/C=C/c1ccco1	19.0%[57.1 µM]	-8.1%	-50.6%	-1.1%	1.6
CCc1nnc(NS(=O)(=O)c2ccc(NC(=S)NC(=O)c3ccccc3)cc2)s1	-16.0%	-16.4%	28.2µM*	-0.1%	0.9
